Measurements as given in ChEMBL document CHEMBL3988442, “University of Dundee, Small-Polar-MMV Screening Library” (2021).
About 13,000 (27%) of roughly 48,000 compounds showed an effect of 50% or more. Some of the results follow.

Test system: Wolbachia pipientis
Assay: Anti-Wolbachia Cell-Based Screen
Assay type: functional
Design: scale not given: in the data most compounds retested in dose-response had high values
Conditions: 5 µM

First: CNS(=O)(=O)c1cccc(CNc2ccc(C#N)cn2)c1
Second: C=C(C)CN(c1cn[nH]c1)S(=O)(=O)c1cccc(C#N)c1
The “Percent Effect” value of the first is higher: 2.285% for the first, -12.41% for the second.

Going from CS(=O)(=O)NCCCn1ccc2ccccc21 to COC(=O)c1ccc2ccn(CC3CCCCO3)c(=O)c2c1 (stereo not drawn), the “Percent Effect” value falls from 3.407% to -39.6%.

Compared with COc1ccc(-c2cc(CN)ccc2F)c(OC)c1OC, CN(C)C(=O)Cc1ccc(NCc2nccn2C)cc1 is lower in “Percent Effect” value: 2.502% for the first, -22.63% for the second.

First: CCOCC1CC2(CCN(C(=O)C3CC=CC3)CC2)CO1 (stereo not drawn)
Second: CCc1ccc(CN2CCC3(CCCN(C(=O)c4cnccn4)C3)C2)o1.O=C(O)C(F)(F)F (stereo not drawn)
The “Percent Effect” value of the first is lower: -13.65% for the first, 23.64% for the second.

Compared with CNC(=O)C1(N2CCC[C@H]2C(=O)NC2CCCCC2)CCOCC1.Cl, Cc1cc2n(n1)CC(CNC1CCN(C(=O)C3CC3)CC1)CN2 (stereo not drawn) is higher in “Percent Effect” value: -2.575% for the first, 1.236% for the second.

Compared with OCCC1CN(c2nc(-c3ccncc3)nc3c2CCNCC3)CCO1 (stereo not drawn), O=C(NCCn1ccc(-c2ccncc2)n1)c1ccncc1 is higher in “Percent Effect” value: -20.05% for the first, -0.4931% for the second.

Compared with CC(C)(C)c1nc(CN2CCCC2Cn2cccn2)no1 (stereo not drawn), CC(C)(C)c1nc(CN2CCCC2Cn2cncn2)no1 (stereo not drawn) is higher in “Percent Effect” value: 10.76% for the first, 86.44% for the second.

Compared with CCCc1nc(CN2CCCC2Cn2cncn2)no1 (stereo not drawn), CCCc1nc(CN2CCOC(Cn3cncn3)C2)no1 (stereo not drawn) is lower in “Percent Effect” value: 115.4% for the first, 3.436% for the second.

Compared with Cc1nccn1-c1ccc(=O)n(CCNC(=O)c2cccs2)n1, Cc1nccn1-c1ccc(=O)n(CCNC(=O)c2ccncc2)n1 is lower in “Percent Effect” value: 125.6% for the first, 97.47% for the second.

Compared with Cc1nccn1-c1ccc(CNC(=O)c2ccc[nH]2)cn1, Cc1nccn1-c1ccc(CNC(=O)c2ccc([S+](C)[O-])cc2)cn1 (stereo not drawn) is lower in “Percent Effect” value: 15.47% for the first, 4.955% for the second.

First: O=C(NCCNc1cc(-n2cccc2)ncn1)c1cccs1
Second: Cc1ccc(CN2CCC3(CC2)CN(C(=O)c2cnccn2)CCO3)o1.O=C(O)C(F)(F)F
The “Percent Effect” value of the first is lower: 19.24% for the first, 98.59% for the second.

Going from Cc1nc(NC(=O)N2CCCC(N(C)C)C2)nn1C (stereo not drawn) to Cn1cc(CN2CCC3(CCCN(C(=O)c4cnccn4)C3)C2)cn1 (stereo not drawn), the “Percent Effect” value rises from -14.3% to 7.413%.

First: Oc1ccc(N2CCN(Cc3cc4c(cc3Br)OCCO4)CC2)cc1
Second: Cn1cc(CN2CCC3(CC2)CN(C(=O)c2cnccn2)CCO3)cn1
The “Percent Effect” value of the first is lower: -10.73% for the first, 101.7% for the second.

Going from CC(C)CCN1CCC2(CC1)CN(C(=O)c1cnccn1)CCO2.O=C(O)C(F)(F)F to Cn1cc(CN2CCCC3(CCN(C(=O)c4cnccn4)C3)C2)cn1.O=C(O)C(F)(F)F.O=C(O)C(F)(F)F (stereo not drawn), the “Percent Effect” value falls from -8.642% to -36.61%.
